# Reference: PubChem BioAssay (NCATS)
# Inconclusive results are not listed. Where a call stands in place of a potency, no number is given. Calls of active or inactive are those of the source. The call rests on the fitted dose curve; in most records, active means well fitted inhibition curve with a large enough effect; inconclusive means small, poorly fitted or top-dose-only effect; inactive means flat fitted curve, though single readings scatter.
# What was measured:
# Test in all cases: qHTS profiling for inhibitors of Plasmodium falciparum proliferation (AID 504749); further: nearly all actives have a fitted effect of over 60% in size
# Settings in all cases: P. falciparum in erythrocytes, SYBR Green DNA, 72 h; series mostly up to 28.7 µM
# [1] = test system: CP329
# Summary of the method: (§1)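 SYBR Green fluorescence (ex 485 nm, em 535 nm) reports parasite DNA after 72 h compound exposure of infected red cells at 0.3% parasitemia, 2.5% hematocrit; signal normalized to 0.29 uM artemisinin and vehicle wells.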
# [2] = test system: DFO2036
# Summary of the method: as §1
# [3] = test system: Dd2
# Summary of the method: as §1
# [4] = test system: FAB9
# Summary of the method: as §1
# [5] = test system: DIV14
# Summary of the method: as §1
# [6] = test system: DIV17
# Summary of the method: as §1
# [7] = test system: DIV30
# Summary of the method: as §1
# [8] = test system: ECU
# Summary of the method: as §1
# [9] = test system: GB4
# Summary of the method: as §1
# [10] = test system: CP335
# Summary of the method: as §1
# Potency means the concentration at half of the fitted maximal effect.
Compound,Potency [1],Potency [2],Potency [3],Potency [4],Potency [5],Potency [6],Potency [7],Potency [8],Potency [9],Potency [10]
Oc1ccc(Cl)cc1Sc1cc(Cl)ccc1O,inactive,inactive,inactive,inactive,,,,,,
O=C(O)CCCCC(=O)O,inactive,inactive,inactive,inactive,inactive,inactive,inactive,inactive,inactive,
CN(C)CCCOc1nn(Cc2ccccc2)c2ccccc12,inactive,inactive,,inactive,,,inactive,inactive,,
CC(=O)OCC(=O)[C@@]1(OC(C)=O)[C@@H](C)C[C@H]2[C@@H]3C[C@H](F)C4=CC(=O)C=C[C@]4(C)[C@@]3(F)[C@@H](O)C[C@@]21C,inactive,inactive,inactive,inactive,,,inactive,inactive,,inactive
CC(O)C(=O)O (stereo not drawn),inactive,inactive,inactive,inactive,inactive,inactive,inactive,inactive,inactive,
CC(C)(Oc1ccc(Cl)cc1)C(=O)O,inactive,inactive,inactive,inactive,inactive,inactive,inactive,inactive,inactive,
CC(=O)c1ccc2c(c1)N(CCCN1CCC(CCO)CC1)c1ccccc1S2,inactive,inactive,,inactive,,,inactive,inactive,,
O=S1(=O)c2cccc3cccc(c23)N1CCCN1CCN(c2ccc(F)cc2)CC1,inactive,inactive,inactive,inactive,,,inactive,inactive,inactive,inactive
CCCCOc1ccc(OCCCN2CCOCC2)cc1,inactive,inactive,inactive,inactive,inactive,inactive,inactive,inactive,inactive,
Cc1ccc(C(=O)C(C)CN2CCCCC2)cc1 (stereo not drawn),inactive,inactive,inactive,inactive,inactive,,,,13.5 µM (active),
CCCN1CCCC[C@H]1C(=O)Nc1c(C)cccc1C,inactive,inactive,,inactive,,,inactive,inactive,15.1 µM (active),
CC(Cc1cccc(C(F)(F)F)c1)NCCOC(=O)c1ccccc1 (stereo not drawn),inactive,inactive,,inactive,,,inactive,inactive,,inactive
COC(=O)[C@H]1[C@H]2C[C@H]3c4[nH]c5ccccc5c4CCN3C[C@H]2CC[C@@H]1O,inactive,,,,inactive,inactive,inactive,,inactive,inactive
NC(CS)C(=O)O (stereo not drawn),inactive,12.6 µM (active),,,6.75 µM (active),9.53 µM (active),16.9 µM (active),,,
C#C[C@]1(O)CC[C@H]2[C@@H]3CCc4cc(OC5CCCC5)ccc4[C@H]3CC[C@@]21C,inactive,inactive,inactive,inactive,,inactive,inactive,inactive,,
CCCCCCCCCCCCCCCCCC(=O)OCC(O)CO (stereo not drawn),inactive,inactive,inactive,inactive,inactive,inactive,,inactive,inactive,
CC/C(=C(/CC)c1ccc(O)cc1)c1ccc(O)cc1,inactive,inactive,inactive,inactive,,inactive,inactive,inactive,,
c1ccc(CNCCNCc2ccccc2)cc1,inactive,,11.2 µM (active),inactive,3.79 µM (active),6.01 µM (active),,11.2 µM (active),,
CN=C(NC#N)Nc1ccc(C2=NNC(=O)CC2C)cc1 (stereo not drawn),inactive,,,,inactive,inactive,inactive,,inactive,inactive
C=C(CC)C(=O)c1ccc(OCC(=O)O)c(Cl)c1Cl,,,11.2 µM (active),,,,,,,
CNCCC(Oc1ccccc1C)c1ccccc1 (stereo not drawn),,inactive,7.08 µM (active),inactive,6.01 µM (active),6.75 µM (active),,inactive,inactive,inactive
CNCCC=C1c2ccccc2CCc2ccccc21,,,8.91 µM (active),inactive,2.13 µM (active),3.79 µM (active),,,8.49 µM (active),
CC(C)COC(=O)c1ccc(N)cc1,,inactive,inactive,inactive,,inactive,inactive,inactive,inactive,inactive
CN1CCN(CCCN2c3ccccc3Sc3ccc(S(=O)(=O)N(C)C)cc32)CC1,inactive,,3.55 µM (active),,4.55 µM (active),,7.21 µM (active),4.47 µM (active),,
Oc1c(I)cc(I)c2cccnc12,,,,inactive,inactive,,,inactive,,
C[C@@H]1CN(CCCn2c3ccccc3c3ccccc32)C[C@H](C)N1,,14.1 µM (active),6.31 µM (active),inactive,2.39 µM (active),4.78 µM (active),9.53 µM (active),10 µM (active),13.5 µM (active),
O=C(N/N=C/c1ccccc1O)c1ccncc1,,7.94 µM (active),11.2 µM (active),inactive,,,,,,6.01 µM (active)

Compound,Potency [1],Potency [2],Potency [3],Potency [4],Potency [5],Potency [6],Potency [7],Potency [8],Potency [9],Potency [10]
CC(C)N=C(N)/N=C(\N)Nc1ccc(Cl)cc1,,,3.55 µM (active),,inactive,,,,,
C[C@@H](CN(C)C)CN1c2ccccc2Sc2ccccc21,,inactive,,inactive,,,,inactive,,inactive
Cc1ccc(O)c2ncccc12,inactive,,,inactive,,,inactive,,,
CCCCc1nc(Cl)c(CO)n1Cc1ccc(-c2ccccc2-c2nn[nH]n2)cc1,,,,inactive,8.49 µM (active),,,,,
COc1cc(-c2ccc(=O)[nH]n2)ccc1OC(F)F,,0.501 µM (active),inactive,,inactive,,,inactive,inactive,
O=C(CCCN1CCC(O)(c2ccc(Br)cc2)CC1)c1ccc(F)cc1,,inactive,3.55 µM (active),inactive,5.73 µM (active),6.42 µM (active),,inactive,5.73 µM (active),
COc1ccc(CN2CCN(C(c3ccc(F)cc3)c3ccc(F)cc3)CC2)c(OC)c1OC,,,7.94 µM (active),,12 µM (active),12 µM (active),16.9 µM (active),12.6 µM (active),9.53 µM (active),6.01 µM (active)
CO/N=C1\CN(c2nc3c(cc2F)c(=O)c(C(=O)O)cn3C2CC2)CC1CN (stereo not drawn),,,10 µM (active),,,,,,9.53 µM (active),6.75 µM (active)
CN(C)CCOc1ccccc1Cc1ccccc1,,6.31 µM (active),5.01 µM (active),inactive,8.49 µM (active),10.7 µM (active),inactive,,,
OC(CCN1CCCCC1)(c1ccccc1)c1ccccc1,,,10 µM (active),inactive,4.26 µM (active),6.75 µM (active),,inactive,6.75 µM (active),
O=c1c(-c2ccccc2)c1-c1ccccc1,,,10 µM (active),,,10.7 µM (active),,,10.7 µM (active),
CN(C)C(=S)SC(=S)N(C)C,,10 µM (active),7.08 µM (active),,13.5 µM (active),,12 µM (active),1.12 µM (active),13.5 µM (active),8.49 µM (active)
c1ccc(-c2ccc(C(c3ccccc3)n3ccnc3)cc2)cc1 (stereo not drawn),,,7.94 µM (active),,9.53 µM (active),10.7 µM (active),12 µM (active),3.55 µM (active),8.49 µM (active),
CCN(CC)CCOc1ccc(C(O)(Cc2ccc(Cl)cc2)c2ccc(C)cc2)cc1 (stereo not drawn),,,10 µM (active),inactive,9.53 µM (active),15.1 µM (active),,,13.5 µM (active),12 µM (active)
Clc1ccc2c(c1)CCc1cccnc1C2=C1CCNCC1,,inactive,4.47 µM (active),inactive,7.57 µM (active),9.53 µM (active),16.9 µM (active),,,
CCOc1ccc(Cc2nccc3cc(OCC)c(OCC)cc23)cc1OCC,,inactive,inactive,inactive,inactive,inactive,,inactive,,
Oc1ccc(O)cc1,,,,inactive,,inactive,,,,2.39 µM (active)
CCOC(=O)c1cccc(N)c1,,inactive,inactive,inactive,,,12 µM (active),inactive,,inactive
CCCCCCCCCCCCCCCC[N+](C)(C)CCN(Cc1ccc(OC)cc1)c1ncccn1,inactive,,,inactive,7.21 µM (active),,inactive,1.12 µM (active),,
O=C1OCCN1/N=C/c1ccc([N+](=O)[O-])o1,inactive,,11.2 µM (active),,,,,,,
CCN(CC)CCOC(=O)C(c1ccccc1)C1CCCCC1 (stereo not drawn),,inactive,11.2 µM (active),inactive,5.36 µM (active),,inactive,,,inactive
CN1CCC(=C2c3ccccc3Sc3ccccc32)CC1,,10 µM (active),4.47 µM (active),,7.57 µM (active),12 µM (active),9.53 µM (active),7.08 µM (active),3.38 µM (active),12 µM (active)
COc1ccc(/C=C/C(=O)c2ccc(OC)cc2OC)cc1,,7.94 µM (active),7.08 µM (active),8.91 µM (active),10.7 µM (active),16.9 µM (active),12 µM (active),8.91 µM (active),7.57 µM (active),6.75 µM (active)
CC(C)NC[C@@H](O)COc1cccc2ccccc12,,,12.6 µM (active),inactive,13.5 µM (active),9.53 µM (active),,,12 µM (active),
CC(C)=CCC1C(=O)N(c2ccccc2)N(c2ccccc2)C1=O,,,,inactive,,,,,,
CCOC(=O)/C=C(C)/C=C/C=C(C)/C=C/c1c(C)cc(OC)c(C)c1C,inactive,,,inactive,inactive,,inactive,,inactive,
CN1CCN(C(c2ccccc2)c2ccccc2)CC1,,inactive,,inactive,,,inactive,inactive,,
